# Records with an inconclusive call do not appear. Where a call stands in place of a potency, no number is given. Active and inactive are the calls of the source. The call rests on the fitted dose curve; in most records, active means well fitted curve in the direction sought with a large enough effect; inconclusive means small, poorly fitted or top-dose-only effect, or another doubt; inactive means no such curve, though single readings can be large; an effect the other way counts as inactive or inconclusive.
# Tests used:
# MCC-13 = assay: qHTS assay to identify novel small-molecules to repurpose for Merkel cell carcinoma treatment (AID 1296009); settings: MCC and control cell lines, CellTiter-Glo viability, 72 h; series mostly up to 46 µM; further: nearly all actives have a fitted effect of over 60% in size; further: potency means the concentration at half of the fitted maximal effect
# Method in brief: (§1)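 72 hr, 37 degree celsius; NPC 8-pt / MIPE 11-pt dose response; compound pinned in DMSO; CellTiter-Glo, 10 min RT, luminescence; normalized to no-cell and DMSO controls.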
# MKL-1 = assay: as above; settings: MCC and control cell lines, CellTiter-Glo viability, 72 h; series mostly up to 46 µM
# Method in brief: as §1
# MKL-2 = assay: as above; settings: MCC and control cell lines, CellTiter-Glo viability, 72 h; series mostly up to 46 µM
# Method in brief: as §1
# NIH3T3 = assay: as above; settings: MCC and control cell lines, CellTiter-Glo viability, 72 h; at 44.8 µM (top of the series) unless noted
# Method in brief: as §1
# UISO = assay: as above; settings: MCC and control cell lines, CellTiter-Glo viability, 72 h; series mostly up to 46 µM
# Method in brief: as §1
# WaGa = assay: as above; settings: MCC and control cell lines, CellTiter-Glo viability, 72 h; series mostly up to 46 µM
# Method in brief: as §1
# MCC-26 = assay: as above; settings: MCC and control cell lines, CellTiter-Glo viability, 72 h; series mostly up to 46 µM
# Method in brief: as §1
# C33A = assay: Primary qHTS to identify gynecologic anti-cancer compounds using libraries of approved drugs and bioactive compounds (AID 1345084); settings: Gynecologic cancer cell panel viability, ATPlite luminescence, 48 h; series mostly up to 57.5 µM; further: nearly all actives have a fitted effect of over 55% in size; further: potency means the concentration at half of the fitted maximal effect
# Method in brief: (§2)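 Five-concentration response, 48 h; readout is ATP-driven luciferase luminescence.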
# CASKI = assay: as above; settings: Gynecologic cancer cell panel viability, ATPlite luminescence, 48 h; series mostly up to 57.5 µM
# Method in brief: as §2
# Es-2 = assay: as above; settings: Gynecologic cancer cell panel viability, ATPlite luminescence, 48 h; series mostly up to 57.5 µM
# Method in brief: as §2
# HeLa = assay: as above; settings: Gynecologic cancer cell panel viability, ATPlite luminescence, 48 h; series mostly up to 57.5 µM
# Method in brief: as §2
# Hek293T = assay: as above; settings: Gynecologic cancer cell panel viability, ATPlite luminescence, 48 h, control line for the selectivity index; series mostly up to 57.5 µM
# Method in brief: as §2
# JEG-3 = assay: as above; settings: Gynecologic cancer cell panel viability, ATPlite luminescence, 48 h; series mostly up to 57.5 µM
# Method in brief: as §2
# PA-1 = assay: as above; settings: Gynecologic cancer cell panel viability, ATPlite luminescence, 48 h; series mostly up to 57.5 µM
# Method in brief: as §2
# Tov-21-G = assay: as above; settings: Gynecologic cancer cell panel viability, ATPlite luminescence, 48 h; series mostly up to 57.5 µM
# Method in brief: as §2
# Tov112D = assay: as above; settings: Gynecologic cancer cell panel viability, ATPlite luminescence, 48 h; series mostly up to 57.5 µM
# Method in brief: as §2
# OV90 = assay: as above; settings: Gynecologic cancer cell panel viability, ATPlite luminescence, 48 h; series mostly up to 57.5 µM
# Method in brief: as §2
# SKOV3 = assay: as above; settings: Gynecologic cancer cell panel viability, ATPlite luminescence, 48 h; series mostly up to 57.5 µM
# Method in brief: as §2
# [1] = Drug repurposing screens with cells derived from glioblastoma tumor samples (AID 1345199); settings: GBM patient neurospheres viability, ATP luminescence, 48 h; Potency: tumour line A; series mostly up to 46.1 µM; further: nearly all actives have a fitted effect of over 40% in size
# Method in brief: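 Four patient lines of CD133+ GBM neurospheres were screened at several concentrations; hits were retested in those lines plus three slower-growing GBM lines, using 48-hour treatment and ATP-based viability.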
structure (smiles),measurement,setting,value
O=c1[nH]c(=O)n([C@H]2C[C@@H](O)[C@@H](CO)O2)cc1C=CBr,Potency,MCC-13,inactive
same,Potency,MKL-1,inactive
same,Potency,MKL-2,inactive
same,outcome,NIH3T3,inactive
same,Potency,UISO,inactive
same,Potency,WaGa,inactive
C[C@@H]1C(=O)O[C@H]2CC34[C@H]5C[C@@H](C(C)(C)C)C36[C@H](OC(=O)[C@@H]6O)O[C@@]4(C(=O)O5)[C@]21O (stereo partly drawn),Potency,MCC-13,inactive
same,Potency,MCC-26,inactive
same,outcome,NIH3T3,inactive
same,Potency,UISO,inactive
CC(=O)ON=C1C(c2c(O)[nH]c3cc(Br)ccc23)=Nc2ccccc21,Potency,MCC-13,inactive
same,Potency,MCC-26,inactive
same,Potency,MKL-2,inactive
NC(=O)N1CCC(CC(=O)N2CCC([C@H]3c4ncc(Br)cc4CCc4cc(Cl)cc(Br)c43)CC2)CC1,Potency,MCC-13,inactive
same,Potency,MCC-26,inactive
same,Potency,WaGa,11.8 µM (active)
COc1ccc(S(=O)(=O)Nc2cc(-c3c(O)ccc4ccccc34)c(O)c3ccccc23)cc1,Potency,MCC-13,inactive
same,Potency,MCC-26,inactive
same,Potency,MKL-2,26.4 µM (active)
same,outcome,NIH3T3,inactive
same,Potency,UISO,0.166 µM (active)
COc1ccc2cc([S+]([O-])Cc3ncc(C)c(OC)c3C)nc2c1,Potency,MCC-13,inactive
same,Potency,MCC-26,inactive
same,Potency,MKL-1,inactive
same,Potency,WaGa,inactive
C[C@]12CC[C@@H]3c4ccc(O)cc4CC[C@H]3[C@H]1CC[C@H]2O,Potency,MCC-13,inactive
same,Potency,MCC-26,inactive
same,Potency,MKL-2,inactive
CC(C)(O)CC[C@@H](O)[C@](C)(O)[C@H]1CC[C@@]2(O)C3=CC(=O)[C@@H]4C[C@@H](O)[C@@H](O)C[C@]4(C)[C@@H]3CC[C@]12C,Potency,MCC-13,inactive
same,Potency,MKL-1,inactive
same,Potency,MKL-2,inactive
same,Potency,UISO,inactive
same,Potency,WaGa,inactive
CCc1nc(-c2cccc(C)c2)c(-c2ccnc(NC(=O)c3ccccc3)c2)s1,Potency,MCC-13,inactive
same,Potency,MCC-26,inactive
same,Potency,C33A,inactive
same,Potency,CASKI,inactive
same,Potency,Es-2,inactive
same,Potency,HeLa,inactive
same,Potency,Hek293T,inactive
same,Potency,JEG-3,inactive
same,Potency,PA-1,inactive
same,Potency,Tov-21-G,inactive
same,Potency,Tov112D,inactive
CN1CCc2c(c3ccccc3n2Cc2ccc(C(=O)NO)cc2)C1,Potency,MCC-13,inactive
same,Potency,MCC-26,inactive
same,Potency,WaGa,20.9 µM (active)
same,Potency,C33A,inactive
same,Potency,CASKI,inactive
same,Potency,Es-2,inactive
same,Potency,HeLa,inactive
same,Potency,Hek293T,inactive
same,Potency,JEG-3,inactive
same,Potency,OV90,inactive
same,Potency,SKOV3,inactive
same,Potency,Tov112D,inactive
CC1(C)[C@H](O[C@H]2O[C@H](C(=O)O)[C@@H](O)[C@H](O)[C@H]2O[C@@H]2O[C@H](C(=O)O)[C@@H](O)[C@H](O)[C@H]2O)CC[C@@]2(C)[C@H]1CC[C@]1(C)[C@H]2C(=O)C=C2[C@H]3C[C@@](C)(C(=O)O)CC[C@]3(C)CC[C@]21C,Potency,MCC-13,inactive
same,Potency,MKL-1,inactive
same,Potency,MKL-2,inactive
same,outcome,NIH3T3,inactive
same,Potency,UISO,inactive
same,Potency,WaGa,inactive
same,Potency,[1],inactive
N#Cc1c(C2CCNCC2)cc(-c2c(O)cccc2OCC2CC2)nc1N,Potency,MCC-13,inactive
same,Potency,MCC-26,inactive
same,Potency,MKL-1,inactive
same,Potency,C33A,inactive
same,Potency,Es-2,inactive
same,Potency,HeLa,inactive
same,Potency,Hek293T,inactive
same,Potency,OV90,inactive
same,Potency,Tov-21-G,14.1 µM (active)
same,Potency,Tov112D,inactive
CC(C=CC1=C(C)CCCC1(C)C)=CC=CC(C)=CC(=O)Nc1ccc(O)cc1,Potency,MCC-13,inactive
same,Potency,MCC-26,inactive
same,Potency,MKL-2,30.3 µM (active)
CCS(=O)(=O)Nc1ccc2[nH]c(O)c(C(=Nc3ccc(CN4CCCCC4)cc3)c3ccccc3)c2c1,Potency,MCC-13,5.26 µM (active)
same,Potency,MCC-26,1.48 µM (active)
same,Potency,MKL-2,inactive
same,Potency,UISO,20.9 µM (active)
CCOc1cc2c(c(F)c1OCC)C(=N)N(CC(=O)c1cc(N3CCOCC3)c(OC)c(C(C)(C)C)c1)C2,Potency,MCC-13,inactive
same,Potency,MCC-26,inactive
same,Potency,WaGa,inactive
same,Potency,CASKI,inactive
same,Potency,Es-2,inactive
same,Potency,HeLa,inactive
same,Potency,Hek293T,inactive
same,Potency,JEG-3,inactive
same,Potency,Tov-21-G,inactive
same,Potency,Tov112D,inactive
CC(C)(N)c1ccc(-c2nc3ccccc3nc2-c2ccccc2)cc1,Potency,MCC-13,inactive
same,Potency,MCC-26,inactive
same,Potency,WaGa,18.7 µM (active)
same,Potency,C33A,inactive
same,Potency,HeLa,inactive
same,Potency,Hek293T,inactive
same,Potency,JEG-3,inactive
same,Potency,Tov-21-G,inactive
same,Potency,Tov112D,inactive
OCCNC1CCCc2c1[nH]c1ccc(-c3ccccc3)cc21 (stereo not drawn),Potency,MCC-13,inactive
same,Potency,MCC-26,inactive
same,Potency,MKL-2,26.4 µM (active)
same,Potency,Es-2,inactive
same,Potency,HeLa,8.91 µM (active)
same,Potency,Hek293T,inactive
same,Potency,JEG-3,inactive
same,Potency,OV90,inactive
same,Potency,PA-1,20 µM (active)
same,Potency,Tov-21-G,inactive
same,Potency,Tov112D,inactive
COc1cccc2c1C(=O)c1c(O)c3c(c(O)c1C2=O)C[C@@](O)(C(=O)CO)C[C@H]3O[C@H]1C[C@H](N)[C@H](O)[C@H](C)O1,Potency,MCC-13,2.64 µM (active)
same,Potency,MCC-26,2.35 µM (active)
same,Potency,MKL-1,0.118 µM (active)
same,Potency,WaGa,0.0743 µM (active)
COc1cc(C[C@@H](CO)[C@H](CO)Cc2ccc(O)c(OC)c2)ccc1O,Potency,MCC-13,inactive
same,Potency,MCC-26,inactive
same,Potency,MKL-2,16.6 µM (active)
same,outcome,NIH3T3,inactive
CCN(CC)CCNC(=O)c1c(C)[nH]c(C=C2C(=O)Nc3ccc(F)cc32)c1C,Potency,MCC-13,42.9 µM (active)
same,Potency,MKL-1,12.1 µM (active)
same,Potency,MKL-2,15.2 µM (active)
same,Potency,UISO,6.05 µM (active)
same,Potency,WaGa,13.6 µM (active)
